Measurements published in ChEMBL document CHEMBL4513216, “Probing the Open Global Health Chemical Diversity Library for Multistage-Active Starting Points for Next-Generation Antimalarials” (ACS Infect Dis, 2020).
Hit rate of the full screen: of about 68,000 compounds, about 2,700 (4%) showed an effect of 50% or more. Shown is part of a subset that was picked to be rich in strong results.

Tested on: Plasmodium berghei
Experiment: Screen against P. berghei liver stage (PbLuc), transformed with Luciferase, at 2uM
Type: functional, HepG2
Conditions: tested at 2 uM

In order of falling INHIBITION:
1. Cc1nccc(C2CCCCN2Cc2cccc(F)c2)n1 (stereo not given)  94.5%
2. Cc1ncsc1CCN(C)C(=O)c1ccc(Cn2cnnn2)cc1  89.46%
3. O=C(Cn1cccn1)NCC1CCCN(Cc2ccccc2)C1 (stereo not given)  81.59%
4. CC(CNC(=O)c1c[nH]nn1)Oc1ccccc1Br (stereo not given)  67.83%
5. CC(NCc1cccs1)c1ccc(OCc2nccn2C)cc1 (stereo not given)  63.46%
6. Fc1cccc(C2CCCCN2Cc2nc(-c3cnccn3)no2)c1 (stereo not given)  58.69%
7. Cc1ccc(OCC(=O)NS(=O)(=O)c2c(C)noc2C)cc1C  57.33%
8. CC(C(=O)Nc1cccc(F)c1)N(C)CCN1CCOCC1 (stereo not given)  57.23%
9. Cc1noc(C)c1S(=O)(=O)NC(=O)COc1ccc2c(c1)CCC2  56.78%
10. CCn1cc(CN2CCN(CC(O)c3ccc(C)cc3C)CC2)c(C)n1 (stereo not given)  54.9%
11. O=C1N(Cc2ccccn2)C[C@H]2CN(C3CCC3)CCN12  52.36%
12. O=C1N(Cc2ccccn2)C[C@H]2CN(S(=O)(=O)c3ccccc3)CCN12  50.72%
13. Cc1cnn(CC2CCCCN2CCS(C)(=O)=O)c1 (stereo not given)  44.41%
14. Cc1noc(C)c1S(=O)(=O)NC(=O)COc1cccc(C(C)C)c1  42.99%
15. O=C1N(Cc2cccnc2)C[C@H]2CN(S(=O)(=O)c3ccccc3)CCN12  40.83%
16. CC(=O)N1CCC(N2CCN3C(=O)N(Cc4ccccn4)C[C@H]3C2)CC1  37.54%
17. Cc1ccc(NCCCNc2nccc(-c3cn(C)nc3C)n2)nc1  37.5%
18. CC(NCc1cnn(C)c1)c1ccc(OCc2nccn2C)cc1 (stereo not given)  37.18%
19. CCn1cc(CN2CCN(CC(O)c3ccc(C)cc3C)CC2)cn1 (stereo not given)  35.73%
20. Cc1cc(C2CCCN2C(=O)c2ccc(OCC(N)=O)cc2)no1 (stereo not given)  34.18%
21. c1ccc(N2CCCC3(CCN(Cc4ccsc4)C3)C2)nc1 (stereo not given)  33.14%
22. CS(=O)(=O)N1CC2(CCN(C3COC3)C2)Cc2ccccc21 (stereo not given)  26.56%
23. CC(=O)NCC(=O)N1CCCC1c1ccc(CN2CCOCC2)cn1 (stereo not given)  26.22%
24. Nc1nccc(C2CCCCN2Cc2cccc(F)c2)n1 (stereo not given)  25.72%
25. CC(NCc1ccsc1)c1ccc(OCc2nccn2C)cc1 (stereo not given)  24.05%
26. Cc1nc(CN(C)C(=O)c2ccc(Cn3cnnn3)cc2)cs1  21.57%
27. Cc1noc(C)c1S(=O)(=O)NC(=O)COc1ccc(C(C)C)cc1  19.71%
28. CC(C)(C)CC(=O)N[C@@H]1CO[C@H](CNC(=O)c2ccncc2)[C@H]1O  17.9%
29. O=C(N1CCCC1)C1(Cc2ccc(-c3cccs3)cc2)CCNC1 (stereo not given)  17.24%
30. Cn1ccnc1CN1C[C@H]2CN(S(=O)(=O)c3ccccc3)CCN2C1=O  15.02%
31. COCC(=O)N1CCCN(Cc2c(C)nc3ccc(Cl)cn23)CC1  12.43%
32. Cc1oc(-c2ccsc2)nc1CC(=O)NCC(=O)Nc1cn[nH]c1  11.01%
33. CC(C(=O)NCc1ccc(F)cc1)N(C)CCN1CCOCC1 (stereo not given)  10.71%
34. CN(Cc1ccc(N(C)C)cc1)C(=O)CS(=O)(=O)c1ccc(Cl)cc1  9.02%
35. O=C(NCCCn1nc2ccccn2c1=O)NC1CCC(O)CC1 (stereo not given)  8.3%
36. c1ccc(C2CCCCN2Cc2nc(-c3cnccn3)no2)nc1 (stereo not given)  6.92%
37. Cc1cc(C)c(OCC(=O)NS(=O)(=O)c2c(C)noc2C)c(C)c1  5.72%
38. Cc1ccsc1CN1CCn2c(COc3cccnc3)cnc2C1C (stereo not given)  3.63%
39. Cc1cc(CN2CCCC(CNC(=O)Cn3cccn3)C2)oc1C (stereo not given)  2.9%
40. CCc1ncnc2c1CCN(S(=O)(=O)CC)CC2  1.81%
41. O=C(Cn1cccn1)NCC1CCN(Cc2cc3ccccc3[nH]2)C1 (stereo not given)  -0.59%
42. COc1cccc(CNC(=O)CCC2=Nc3ccccc3S(=O)(=O)N2)c1  -1.65%
43. CCn1cc(CN2CCN(CC(O)c3cc(C)ccc3C)CC2)c(C)n1 (stereo not given)  -2.2%
44. CC(C)c1noc(CN2CCN(C(=O)c3cccnc3O)CC2)n1  -2.82%
45. c1ccc(C2CCCN2Cc2nc(-c3cnccn3)no2)nc1 (stereo not given)  -5.19%
46. Cc1cc(CNc2nccc(N)n2)c2[nH]c(C)c(C)c2c1  -5.41%
47. O=C(CCCc1cn[nH]c1)N1C[C@@H](CN2CCCCCC2)[C@@H](CO)C1  -5.41%
48. Cc1cc(=O)[nH]c(-n2nc(C)c(CCC(=O)Nc3nc(C)cs3)c2C)n1  -7.56%
49. O=C1N(Cc2ccccn2)C[C@H]2CN(C3CCOCC3)CCN12  -8.59%
50. Cc1ccc(OC(C)CNC(=O)c2c[nH]nn2)cc1 (stereo not given)  -9.5%
51. CC(=O)NCC(=O)N1Cc2cc(C#N)ccc2C1c1cnco1 (stereo not given)  -9.91%
52. Cc1nccc(C2CCCCN2Cc2ccc(F)cc2)n1 (stereo not given)  -10.12%
53. CC(CNC(=O)c1c[nH]nn1)Oc1cccc(Br)c1 (stereo not given)  -10.85%
54. Cc1cc(OCC(=O)NS(=O)(=O)c2c(C)noc2C)ccc1Cl  -12.48%
55. O=C(c1ccccc1)C1CCN(C(=O)CC2COCCN2)CC1 (stereo not given)  -13.88%
56. CC(Cn1ccnc1)NC(=O)NCCc1ccc2c(c1)OCCO2 (stereo not given)  -14.3%
57. CNC(=O)C1Cn2ccnc2C2(CCN(Cc3cccc(C)n3)CC2)O1 (stereo not given)  -15.95%
58. CC(C(=O)Nc1cccc(C(F)(F)F)c1)N(C)CCN1CCOCC1 (stereo not given)  -18.99%
59. CCn1cnnc1C1CCN(C(=O)c2ccccc2F)CC1  -19.35%
60. Cc1ncsc1CCN(C)C(=O)c1ccc(CN2CCCCC2)cc1  -20.75%
61. COc1ccc(NC(=O)N2CCC(c3noc(C)n3)CC2)cc1C  -30.88%
62. CCN(C(=O)CNc1cc(C)c(F)cc1C(N)=O)C1CC1  -31.4%
63. O=S(=O)(Nc1cnn(C2CCOCC2)c1)c1ccc(F)c(F)c1  -38.4%
64. CCOCC1CN(Cc2cnn(C)c2)Cc2nn(CC3CC3)cc21 (stereo not given)  -50.35%
65. CNC(=O)N1CC[C@@H]2CN(Cc3cccc(OC)c3)S(=O)(=O)[C@@H]2CC1  -72.58%
